Assay outcomes deposited in PubChem BioAssay by Corson Lab, School of Medicine, Indiana University.
FECH block – inhibitors of human ferrochelatase, primary screen, biochemical, purified FECH, Ni-mesoporphyrin absorbance | Ferrochelatase, mitochondrial (Homo sapiens), P22830 | Ni-mesoporphyrin absorbance 550 nm | calls only at 10 µM (by protocol) | 20,000 compounds, 3.3% hits | AID 1671448, 2021;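 active = enzyme reaction rate more than 3 SD below the solvent-only control wells on the same plate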;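 note: lower slope than DMSO wells means FECH inhibition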
Target sequence (P22830 whole entry, looked up): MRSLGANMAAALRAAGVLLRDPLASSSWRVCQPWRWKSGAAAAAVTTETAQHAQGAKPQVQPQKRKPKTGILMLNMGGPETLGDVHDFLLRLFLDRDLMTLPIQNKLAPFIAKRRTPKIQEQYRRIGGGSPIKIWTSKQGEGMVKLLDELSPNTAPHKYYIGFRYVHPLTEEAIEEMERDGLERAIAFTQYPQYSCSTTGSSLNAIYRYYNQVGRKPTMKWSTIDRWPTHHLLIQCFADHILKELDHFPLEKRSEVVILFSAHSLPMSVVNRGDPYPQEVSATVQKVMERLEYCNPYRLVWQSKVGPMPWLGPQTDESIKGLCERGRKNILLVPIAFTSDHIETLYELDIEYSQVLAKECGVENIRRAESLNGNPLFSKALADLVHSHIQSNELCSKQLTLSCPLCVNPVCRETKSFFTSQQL
An asterisk follows results filed as active; i = inactive; + = active, no number. The full list was thinned out, with hits kept by preference.

SMILES | FECH block
CCOC(=O)c1c(NC(=O)c2ccccc2C(=O)O)sc2c1CCN(C)C2 | i
Cc1cccc(NC(=O)CC(=O)NCCCn2nnc3ccccc32)c1C | i
Cc1cc(Nc2ccccc2)nc(Nc2ccc(NC(=O)c3ccc(Br)o3)cc2)n1 | i
Cc1ccc(-c2cc(N3CCN(S(=O)(=O)c4ccc(F)cc4)CC3)ncn2)cc1 | i
CCc1cc(Sc2ccc(NC(=O)Nc3cccc(F)c3)cc2)n2ncnc2n1 | i
Cc1ccc(C)c(OC(C)C(=O)NCCc2n[nH]c3c2CCCC3)c1 (centres undefined) | i
CCOc1c(Nc2ccc(C)c(C)c2)c(=O)c1=O | i
CCCc1c(C)nc2ncnn2c1Sc1ccc(NC(=O)c2ccc(Cl)cc2)cc1 | i
O=S(=O)(c1ccc(Cl)s1)N1CCN(Cc2nc3cccnc3n2-c2ccccc2)CC1 | i
CN1CCC2(CC1)CN(C(=O)CNC(N)=O)CCCN2C | i
CC(=O)Nc1cccc(-c2ncc(C(F)(F)F)cc2Cl)c1 | i
CCCc1c(C)nc2ncnn2c1Sc1ccc(NS(=O)(=O)c2ccccc2)cc1 | i
Cc1ccc(N2C(=O)CCS2(=O)=O)cc1S(=O)(=O)N1CCN(c2ccccc2F)CC1 | +
Cc1cccc(NC(=O)CN2C(=O)CC(c3ccccc3)=Nc3ccccc32)c1C | i
CCc1ccc2c(c1)-c1ccccc1S(=O)(=O)N2CC(=O)NCCCn1ccnc1 | +
Cc1ccc(-c2cc(Nc3cccc(C)c3C)nc(C)n2)cc1 | i
CCc1ccccc1NCc1cc(=O)n2[nH]c(-c3ccccc3C)nc2n1 | i
O=C(c1c[nH]c(=O)cn1)N1CCCCC1CCn1ccnc1 (centres undefined) | i
O=S(=O)(NCCn1c(CCc2ccccc2)nc2cccnc21)c1ccc(F)cc1 | i
Cc1ccc(N2C(=O)CCS2(=O)=O)cc1S(=O)(=O)Nc1ccc(OC(C)C)cc1 | i
CC(=O)Nc1cccc(NC(=O)Cc2csc(NC(=O)Nc3cccc(Cl)c3)n2)c1 | i
c1cncc(-c2nc(CCNCc3nc(-c4ccco4)no3)cs2)c1 | +
CC(C)Cc1ccc(S(=O)(=O)NCCn2c(-c3ccc(F)cc3)nc3cccnc32)cc1 | i
COc1ccc(-c2cc(C(=O)Nc3ccc(S(N)(=O)=O)cc3)no2)cc1 | +
CC(C)Cc1cc(C(=O)N2CCC(Oc3ncccn3)CC2)n[nH]1 | i
SMILES | FECH block
NC(=O)NCCN1CCCC(C(=O)c2ccc(Oc3ccccc3)cc2)C1 (centres undefined) | i
Cc1ccc(CN2CCCN(CC(=O)Nc3ccc(C)cc3C)S2(=O)=O)cc1 | i
CN(Cc1nnc(-c2ccccc2)o1)C(=O)C1CCCN(Cc2ccco2)C1 (centres undefined) | i
CCC(C)N(Cc1ccsc1)C(=O)c1cn(C)c2ccc(C)cc2c1=O (centres undefined) | i
Cc1ccn(CCCn2cnc(-c3ccccc3)c2-c2cccnc2)n1 | i
Cc1ccc(S(=O)(=O)Nc2nc3n(n2)C(c2c(F)cccc2Cl)C=C(c2ccccc2)N3)cc1 (centres undefined) | +
O=c1c2c(nc3nc(CNc4ccccc4)[nH]n13)CCC2 | +
COc1ccc(-c2cc(C(=O)Nc3ccc(C)cc3C)[nH]n2)cc1S(N)(=O)=O | i
CCCC(=O)N(Cc1nc2nc(C)cc(C)n2n1)c1ccc(F)cc1 | i
COc1ccc(CNc2nc3nc(CNc4ccc(C)c(C)c4)cc(=O)n3[nH]2)cc1 | i
COc1ccc(C(=O)N(Cc2nc3nc(C)cc(C)n3n2)c2cccc(C)c2)cc1 | +
Cc1ccc(N2C(=O)CCS2(=O)=O)cc1S(=O)(=O)N1CCN(c2ccc(F)cc2)CC1 | +
CCc1c(C)nc2ncnn2c1Sc1ccc(NC(=O)c2ccccc2Br)cc1 | i
CCCCNC(=O)c1ccc(Cn2c(=O)c3cc(OC)c(OC)cc3n(CC(N)=O)c2=O)cc1 | i
CCc1c(C)nc2ncnn2c1Sc1ccc(NC(=O)Nc2ccc(OC)cc2OC)cc1 | +
Cc1cc(C)cc(S(=O)(=O)Nc2cnc(N(CC(C)C)CC(C)C)c(C(=O)O)c2)c1 | i
CCCc1nc(N2CC[C@@H](c3ccc4ccccc4c3)[C@H](O)C2)no1 | i
COc1cccc(S(=O)(=O)N2CCN(Cc3nc4cccnc4n3-c3cccc(C)c3)CC2)c1 | i
CCc1csc(CNC(=O)c2ccc(-c3ncn[nH]3)cc2)n1 | i
CN(C)Cc1nnc(C(=O)N2CCC(CCCc3ccccc3)CC2)o1 | i
COCCNC(=O)c1nc[nH]c1C(=O)NCc1ccccc1 | +
Cc1oc2ncnc(N3CCOCC3)c2c1C(=O)NCCc1ccc(S(N)(=O)=O)cc1 | i
Cc1cc(C)n2nc(CN(C(=O)c3cccc(Cl)c3)c3ccc(F)cc3)nc2n1 | i
Cn1c(=O)n(CC(=O)Nc2ccc(Cl)cc2)c(=O)c2cnc(-c3ccccc3)nc21 | i
CCCc1cc(=O)n2[nH]c(CNc3ccc(Cl)cc3)nc2n1 | +
SMILES | FECH block
CC1c2cccn2CCN1C(=O)CNS(=O)(=O)c1cccs1 (centres undefined) | i
CCCc1cc(=O)n2[nH]c(CNc3ccc(C)cc3)nc2n1 | +
CCCc1cc(=O)n2[nH]c(CNc3ccccc3Cl)nc2n1 | i
Cc1nc(N(C)Cc2cccnc2)c2cnn(C)c2n1 | i
O=C(NCc1ccccc1F)c1cccn1-c1nnc(N2CCCCC2)s1 | +
CCc1c(C)nc2ncnn2c1Sc1ccc(NS(=O)(=O)c2ccc(OC)c(OC)c2)cc1 | i
Cc1cnccc1N1CCCN(C(=O)Nc2nncs2)CC1 | i
COC(=O)c1ccc(NC(=O)CN2CCCN(Cc3ccccc3)S2(=O)=O)cc1 | i
COc1ccc(NCc2cc(=O)n3[nH]c(NCc4ccccc4)nc3n2)cc1 | i
COc1ccc(CN2CCCN(CC(=O)Nc3ccccc3F)S2(=O)=O)cc1 | i
Cc1cccc(C(=O)Nc2nc3n(n2)C(c2ccccc2Cl)C=C(c2ccccc2)N3)c1 (centres undefined) | i
COc1ccc(CCNC(=O)C2CCCN2c2nnc(N3CCCCC3=O)s2)cc1OC (centres undefined) | i
CCOCCCNc1nc(Nc2cccc(Cl)c2)c2cnn(-c3ccccc3)c2n1 | i
CCn1cc(S(=O)(=O)N2CCN(c3cc(-c4cccc(OC)c4)ncn3)CC2)cn1 | i
O=C(c1n[nH]c2c1CCCC2)N1CCCC(c2[nH]ncc2Cc2ccccc2)C1 (centres undefined) | i
CCc1ccccc1NCc1cc(=O)n2[nH]c(NCc3ccc(F)cc3)nc2n1 | i
COc1ccccc1N(Cc1nc2nc(C)cc(C)n2n1)C(=O)c1ccc(C)cc1 | i
Cc1ccc(S(=O)(=O)NCCn2c(C(F)(F)F)nc3cccnc32)c(C)c1 | +
Cc1ccc(Cn2c(CNC(=O)c3cccnc3)nc3cccnc32)cc1 | +
Cc1cccc(NCc2cc(=O)n3[nH]c(NCc4ccccc4)nc3n2)c1 | i
CCOc1ccccc1NC(=O)CN1CCN(Cc2ccc(F)cc2Cl)S1(=O)=O | +
CCc1c(C)nc2ncnn2c1Sc1ccc(NC(=O)Nc2cc(OC)cc(OC)c2)cc1 | i
COc1ccc(Nc2nc(NCCO)nc3c2cnn3-c2ccccc2)cc1 | i
CN1C(=O)c2cc(C(=O)NCCN3CCCCCC3)nn2CC1(C)C(=O)NCc1ccc(F)cc1 (centres undefined) | i
COc1ccc(Nc2nc(NCCc3ccccc3)nc3c2cnn3-c2ccccc2)cc1 | i
Cc1nc2nc(C)c(NC(=O)Nc3cccc(C(F)(F)F)c3)c(=O)n2[nH]1 | i
CCc1cc(Sc2ccc(NC(C)=O)cc2)n2ncnc2n1 | i
